Results on 108 sequences are retold here after PubChem BioAssay AID1347426 (Functional Genomics Laboratory (NCATS/FGL), 2020).

The campaign covered roughly 31,000 sequences. About 1,400 (4.5%) were called active.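 Rule for the calls: active = median seed-adjusted z-score above 1 or below -1; inactive = the rest.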 The sample as a whole holds a higher share of actives than the screen did.

The assay is described as follows: Novel Modifiers of Survival Motor Neuron (SMN) Protein: Gene Identification via Genome-wide siRNA Screen.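 Note: luminescence tracks full-length SMN protein made from the SMN2 reporter.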 The following applies: HEK293T SMN2-luciferase reporter, siRNA knockdown, 72 h; actives lie on both sides. In a few lines:
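Each of three siRNAs per gene is reverse-transfected (1 pmol) into reporter HEK293T cells whose luciferase output tracks SMN protein level. After 72 h culture, ONE-Glo luminescence is control-normalized, log10-transformed and MAD-standardized; Common Seed Analysis deprioritizes seed-driven hits.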
For orientation: A reporter such as luciferase makes a cellular process visible.
For the sequence CAUGCAGCCUUAAGCCUCATT against ILKAP, the median seed-adjusted z-score is 0 (inactive).

Turning to GAGGUGAACUGGAAGCGAATT against MBOAT1, the median seed-adjusted z-score is -1.22 (active).

With CCAAAAUGUUUCAUCCAAATT against UBE2B, the median seed-adjusted z-score was 0.333 (inactive).

Take GGACAAGUAGCAAAGCGAATT against SLC7A14: the median seed-adjusted z-score was 0.132 (inactive).

CGAGUGUUCCCGGACAACATT against PODNL1: the median seed-adjusted z-score was -0.448 (inactive).

As for UCUCUUCAAUAUGUAUUUATT against HOXC9, the median seed-adjusted z-score was 0.395 (inactive).

Consider CCAAAGAUGUUUCAUCUGATT against PCDHGA7, for which the median seed-adjusted z-score is 0.705 (inactive).

For the sequence CCAUCGAUGUCUCUGCUAUTT against ABCA1, the median seed-adjusted z-score is -1.27 (active).

Turning to GGAAGGAAUUCAACCGGAUTT against ZNF366, the median seed-adjusted z-score was 0.585 (inactive).

On to GCAAGGCAAUGCAAACGAATT against DDX43, for which the median seed-adjusted z-score is -0.452 (inactive).

With CCUCAACUCGUGAAGAAGATT against GPRC5A, the median seed-adjusted z-score is -0.56 (inactive).

Consider CCGCUGCAACAACCAGAAATT against LRP3, for which the median seed-adjusted z-score was -1.05 (active).

GAGUCUGUGGUGUACCUAATT against SALL4: the median seed-adjusted z-score is -0.344 (inactive).

Consider GGAUCCUUCUAUACGCAUATT against SLC4A7, for which the median seed-adjusted z-score was 0 (inactive).

As for GUAGCACAGAGGAUUAAAATT against TTC33, the median seed-adjusted z-score is 0.104 (inactive).

For CGACACUGCCGAAUGGAAATT against SRCRB4D, the median seed-adjusted z-score is -0.0568 (inactive).

For CCAUCGGACUGACAGUGAATT against COPZ1, the median seed-adjusted z-score was -1.02 (active).

For the sequence CGGCAAUUGUUGACGUGAATT against TXNDC11, the median seed-adjusted z-score was 0.642 (inactive).

Regarding UGGACACCGUCACCAUGAATT against GPR78, the median seed-adjusted z-score is 0.607 (inactive).

In the case of CCUUUACGUUCAAAUCACATT against ZNF268, the median seed-adjusted z-score is 0.0358 (inactive).

CACCUACUCUGACAACCAATT against HSPA1L: the median seed-adjusted z-score is -1.27 (active).

In the case of GGAAUACUCAGAUCGGGAATT against MAP3K3, the median seed-adjusted z-score is -0.182 (inactive).

Regarding GAAUUGCUCCACCAGAUAATT against NAALAD2, the median seed-adjusted z-score was -0.00068 (inactive).

For CACCUACGAUAGCUACUAUTT against NKTR, the median seed-adjusted z-score is -1.1 (active).

In the case of UCUCCUUCUUCGGAACGAATT against SCAMP5, the median seed-adjusted z-score was -0.303 (inactive).

With GAAGGAGAAUGGUAUCACUTT against GPATCH4, the median seed-adjusted z-score is -0.519 (inactive).

For CCUCAUGUCGGGCAUCUUATT against EGR4, the median seed-adjusted z-score is 0 (inactive).

As for CAAGCUCCAUUUUGAAUCATT against SRR, the median seed-adjusted z-score was -0.256 (inactive).

Consider CCCUUAAACUCGAACCCAATT against HLX, for which the median seed-adjusted z-score was 0.379 (inactive).

With GGGCUUUAAAUAUGAGAUUTT against GRID1, the median seed-adjusted z-score was 0.66 (inactive).

Take GACCCUCGAUUACUAUUCATT against OMA1: the median seed-adjusted z-score is 0 (inactive).

Consider GCAGAUCGAUUUCUCAACATT against ABCA1, for which the median seed-adjusted z-score is -1.27 (active).

As to GGAAAACGGCAUUGCAGAATT against SLC23A2, the median seed-adjusted z-score was -0.0585 (inactive).

For the sequence CAAGCUGUCUAAGUCCAAATT against NOVA1, the median seed-adjusted z-score is -0.486 (inactive).

For GGAUUCCCUUCAAGAUAUATT against NUCB2, the median seed-adjusted z-score was 0.45 (inactive).

On to GAACUGGGCGAGUAUUACATT against SUPT5H, for which the median seed-adjusted z-score is -4.02 (active).

With GGCAUUACCGUGUAUAACATT against CHST10, the median seed-adjusted z-score is 0.115 (inactive).

Regarding CAAACCUAACUAUACAUAATT against ZNF107, the median seed-adjusted z-score is 0.0761 (inactive).

For the sequence GCAUGUCCAAUGUUCCAUATT against ACAT1, the median seed-adjusted z-score is -0.848 (inactive).

Take CGUCUAUACUUACAAGCUUTT against SF3B3: the median seed-adjusted z-score was -2.53 (active).

Regarding CAAGAUAUAUAUACGCCUATT against NPY1R, the median seed-adjusted z-score is 0.76 (inactive).

CCGGGUUAAUUACCACCUUTT against MTHFR: the median seed-adjusted z-score was 0 (inactive).

AAGUCGGAAUAGAAUGGAATT against COX7B: the median seed-adjusted z-score was -1.16 (active).

Regarding GCAUGAGUAUCUAUGACGATT against ATP5C1, the median seed-adjusted z-score was -0.0179 (inactive).

Regarding GCAAUGCACUGACGGAUAUTT against EFEMP1, the median seed-adjusted z-score is 0.0157 (inactive).

For CGAGAUAACUACUUUCGGATT against RALB, the median seed-adjusted z-score was -0.534 (inactive).

As for CAUCGUCUCUGCUGACAAATT against TUBAL3, the median seed-adjusted z-score was 1.05 (active).

Regarding GCAUCGUGAUCGUUCCAAUTT against CHD1L, the median seed-adjusted z-score is 0.63 (inactive).

GGUCAUUGUGAAAAGUAGATT against GCLM: the median seed-adjusted z-score is 0.0509 (inactive).

With GGAUCGCACUCAUGUGGAATT against A4GALT, the median seed-adjusted z-score is -0.286 (inactive).

As for GAGGUACGCUGGUUCUACATT against DDHD1, the median seed-adjusted z-score was 0 (inactive).

Regarding GCAUUAGGUUCACUAAAUATT against GPR160, the median seed-adjusted z-score was -0.278 (inactive).

As for GCUGGUACCCGUCAACAAATT against ABCC10, the median seed-adjusted z-score was -1.56 (active).

As for GCAACAUAUGGGAAUUAGATT against MEIS1, the median seed-adjusted z-score was 0 (inactive).

Consider GCCUCAGUGUUAUUCGAUATT against MAP1B, for which the median seed-adjusted z-score was 0.139 (inactive).

In the case of GUUUCUCAGUACUUCCAGATT against APOA2, the median seed-adjusted z-score is -0.297 (inactive).

For GGAUGUCAACUGUGCUUUUTT against MED24, the median seed-adjusted z-score is -2.3 (active).

GCCUUACAACUCUAAUGAATT against ZNF519: the median seed-adjusted z-score is 0.0162 (inactive).

Turning to CAACAAUCCUAUAAUUCCATT against UBE2Q2, the median seed-adjusted z-score is 0.146 (inactive).

As for GCAGUGUAAUGGUAUCCGATT against VLDLR, the median seed-adjusted z-score is 0.0487 (inactive).

Consider GAAACAUCAUUUUUGCGAATT against THBS4, for which the median seed-adjusted z-score was -0.28 (inactive).

Regarding GCCUAUAGAGGAUCAGUUATT against PCMTD1, the median seed-adjusted z-score was 0.0312 (inactive).

Consider GGUGACCGGUUACUUGGGATT against FFAR1, for which the median seed-adjusted z-score is 0.248 (inactive).

For the sequence GACUGACCAUACUGAUAUUTT against NPY5R, the median seed-adjusted z-score was 0.213 (inactive).

Turning to ACAUCUCCGAAAUCGCCUATT against SLC2A8, the median seed-adjusted z-score is -0.105 (inactive).

In the case of GCAGUACUCUGCUACCUGATT against IL22RA1, the median seed-adjusted z-score is -1.14 (active).

As to CACUAAAUGUGACUCCUGATT against TTC5, the median seed-adjusted z-score was -0.296 (inactive).

With CACUGACUAUUAUCAUUCATT against WHSC1L1, the median seed-adjusted z-score was -0.283 (inactive).

On to GGGCUGUUAUUUCAAGAAATT against GALNT13, for which the median seed-adjusted z-score was -0.0149 (inactive).

Take CAGAGGUUGUGACACGAAATT against PAK1: the median seed-adjusted z-score was -0.168 (inactive).

In the case of GGCUAUACAUGGAUAGCAATT against SLITRK1, the median seed-adjusted z-score was 0.215 (inactive).

UCACGUAGAGUCAUAUUUATT against HNRPA1P4: the median seed-adjusted z-score was -0.906 (inactive).

As to UGCCCUUGGCUAUCCCUGATT against SLC30A3, the median seed-adjusted z-score was -1.26 (active).

Turning to GUGUCAGAGUUUAUAUCAATT against PDE4D, the median seed-adjusted z-score was 0 (inactive).

With GGAAGAUCAUAGAAGUUGATT against SLC1A1, the median seed-adjusted z-score is 0.0967 (inactive).

With GGACAAAUUUUGGAGAGAATT against COG2, the median seed-adjusted z-score is 0.791 (inactive).

For the sequence CCAGUUUCAUUAUACAUCATT against ZNF211, the median seed-adjusted z-score was -0.173 (inactive).

For GCUUAUAUGUUACCAUGGATT against COG4, the median seed-adjusted z-score is -0.508 (inactive).

With GAGUCUGCGUUAUCGACAATT against TPR, the median seed-adjusted z-score is -1.03 (active).

As to GCCGUUACCAUGGAACUUUTT against GSPT2, the median seed-adjusted z-score was 0.846 (inactive).

Take CCUACUAUGUGAGCAAUGATT against EEF1G: the median seed-adjusted z-score is -0.206 (inactive).

With GGGAGAAGGUGAGCAGUAUTT against ZYX, the median seed-adjusted z-score was 0.273 (inactive).

Turning to CGCAACUCUUUACACCGUATT against SAMHD1, the median seed-adjusted z-score is -1.33 (active).

In the case of GAAGGGAAAUGAGUACCGATT against TRIM68, the median seed-adjusted z-score was -0.628 (inactive).

On to CUAUAACUGUUCGUGCUUATT against USP47, for which the median seed-adjusted z-score is 0.3 (inactive).

Take GCAUCCCUACGGUUGUUGATT against EIF2B4: the median seed-adjusted z-score was 0 (inactive).

Take GGAUCAUUCUCAACGGGAUTT against KCNV2: the median seed-adjusted z-score is -1.13 (active).

On to AAACCAUCAUGCUGAGGUGTT against FCGR2A, for which the median seed-adjusted z-score is -0.19 (inactive).

Turning to GCAGCAACAUUAUUGUCUUTT against CLDN17, the median seed-adjusted z-score is 0 (inactive).

As for GCUCCAUCAUCGUUGCAUUTT against SYPL2, the median seed-adjusted z-score is 0.233 (inactive).

For the sequence UUCUCUCCCUAAUAAAAAUTT against AVPR2, the median seed-adjusted z-score is -0.262 (inactive).

Turning to UAGCUUCGGUGAUCAAGAATT against ANXA9, the median seed-adjusted z-score was 0.055 (inactive).

Take GCACAAGCAUUGGAAAUAATT against MAP4: the median seed-adjusted z-score was 1.67 (active).

For the sequence GGACUACAAAGGUUCUCGATT against CDH18, the median seed-adjusted z-score was 0.21 (inactive).

Turning to GAACGAGUCCUUUACUACATT against GFM1, the median seed-adjusted z-score was -0.0641 (inactive).

For GCAUAGAUGUGGAUAGCUUTT against CFTR, the median seed-adjusted z-score is -1.23 (active).

With CCACACUGGUGAUAGACCATT against ZNF384, the median seed-adjusted z-score was -0.132 (inactive).

As for ACUCCAACCGUACCCUUUATT against PPT2, the median seed-adjusted z-score was 0.0334 (inactive).

For the sequence GGCUUGAAGUAUGGAAAAATT against QRICH1, the median seed-adjusted z-score was -1.04 (active).

For the sequence GACUAAUGGAUGAAGCUAATT against PBK, the median seed-adjusted z-score is -0.311 (inactive).

With CCAGGCCCAUUCUACAAUATT against PEAR1, the median seed-adjusted z-score is 0.071 (inactive).

As for GGAUGAAGAACGAAUGGUATT against ENDOD1, the median seed-adjusted z-score was -0.138 (inactive).

On to GCAUUUACUCGCUCUUCAATT against KCNK12, for which the median seed-adjusted z-score was 1.04 (active).

GGAUGAGAAAGUCGUGAAATT against TSHZ2: the median seed-adjusted z-score was -0.361 (inactive).

As to CGCUAAAGCUGCACACUGATT against TRAF3, the median seed-adjusted z-score was 0.731 (inactive).

As for GGAUUUGCCCUGACAAAAATT against ZRANB2, the median seed-adjusted z-score is 0.441 (inactive).

Consider CUCCAUUCCUGGUAUAGAATT against XRCC5, for which the median seed-adjusted z-score was -1.11 (active).

Turning to AGCCUGAAAGUAUCCGUAATT against CLTA, the median seed-adjusted z-score is 0.243 (inactive).
